Data reported in PubChem BioAssay (Tox21).
Several values for one entry are separate records, joined by “and”; a condition that tells them apart may be missing. Identical values can stand only once. Records with an inconclusive call do not appear. Where a call stands in place of a potency, no number is given. The source holds several records for some structures; these can differ, active in one and inactive in another. Activity calls are given as the source filed them. Unless noted, calls follow the shape of the full dose curve.

Key:
[1] = Nuclear factor erythroid 2-related factor 2/antioxidant responsive element (Nrf2/ARE) small molecule agonists: qHTS cell viability counter screen in human keratinocytes (AID 1919968; active = well fitted curve in the direction sought with a large enough effect in the repeat runs; an effect the other way counts as inactive or inconclusive; also: nearly all actives have a fitted effect of over 55% in size; also: potency is read from the fitted curve at half-maximal effect)
Method in brief: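 Viability counter-screen: KeratinoSens reporter cells, DMSO-delivered compounds, 23 h at 37 C, CellTiter-Fluor fluorescence.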

[2] = Nuclear factor erythroid 2-related factor 2/antioxidant responsive element (Nrf2/ARE) small molecule agonists: luciferase reporter gene qHTS assay in human keratinocytes (AID 1919969); also: nearly all actives have a fitted effect of over 35% in size; also: potency is read from the fitted curve at half-maximal effect
[3] = target: Gonadotropin-releasing hormone receptor (Homo sapiens) (UniProt P30968); assay: Human gonadotropin-releasing hormone receptor (GnRHR) small molecule agonists, calcium flux assay in GnRHR-HEK293 cells (AID 1920063); also: nearly all actives have a fitted effect of over 35% in size
Sequence of Gonadotropin-releasing hormone receptor (Homo sapiens) (P30968 whole entry, looked up): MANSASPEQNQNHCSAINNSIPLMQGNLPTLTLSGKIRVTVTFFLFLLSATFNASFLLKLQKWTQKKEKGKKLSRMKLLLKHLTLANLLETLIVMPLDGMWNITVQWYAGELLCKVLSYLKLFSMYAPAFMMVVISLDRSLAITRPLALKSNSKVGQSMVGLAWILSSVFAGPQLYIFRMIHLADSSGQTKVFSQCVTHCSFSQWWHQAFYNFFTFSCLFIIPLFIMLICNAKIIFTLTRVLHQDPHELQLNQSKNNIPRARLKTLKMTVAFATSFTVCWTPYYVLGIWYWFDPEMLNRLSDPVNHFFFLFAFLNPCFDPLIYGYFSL
Method in brief: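 Tox21-format agonist screen using human GnRHR-expressing HEK293 cells and a fluorescent calcium dye; kinetic 3-min fluorescence reading after compound addition, 15-point concentration series run in triplicate.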

[4] = target: KiSS-1 receptor (Homo sapiens) (UniProt Q969F8); assay: Human kisspeptin (KISS1R) small molecule agonists, calcium flux assay in KISS1R-HEK293 cells (AID 1920064; active = well fitted curve in the direction sought with a large enough effect in the repeat runs; an effect the other way counts as inactive or inconclusive)
Sequence of KiSS-1 receptor (Homo sapiens) (Q969F8 whole entry, looked up): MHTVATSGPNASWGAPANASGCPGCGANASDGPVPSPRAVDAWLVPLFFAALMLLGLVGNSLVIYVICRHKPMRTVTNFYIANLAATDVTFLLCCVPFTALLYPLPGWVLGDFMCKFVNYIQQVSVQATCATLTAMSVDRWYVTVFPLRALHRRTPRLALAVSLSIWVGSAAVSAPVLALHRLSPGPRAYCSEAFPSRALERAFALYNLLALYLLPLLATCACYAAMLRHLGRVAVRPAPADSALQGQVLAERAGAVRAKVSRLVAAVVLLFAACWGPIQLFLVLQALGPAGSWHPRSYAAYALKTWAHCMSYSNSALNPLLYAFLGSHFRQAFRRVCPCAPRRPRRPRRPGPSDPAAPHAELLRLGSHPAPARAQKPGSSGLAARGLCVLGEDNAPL
Method in brief: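 Intracellular calcium mobilization in KISS1R-HEK293 cells was recorded by fluorescence (Ex/Em 480/540) for 3 min following compound addition to cells pre-loaded 1 h with calcium dye.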

[5] = G protein-coupled receptor (GPCR) small molecule agonists, calcium flux assay: HEK293 wild type cell line counter screen (AID 1920065)
Method in brief: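 In this agonist-mode screen, ATP is the positive control and DMSO the vehicle. Cells grow 18 h before a 1 h dye incubation at 37 C; signal is taken at Ex/Em 480/540 over 3 min.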

[6] = p53 small molecule agonists, cell-based qHTS assay with human liver microsomes (AID 1963577);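 also: p53 response element beta-lactamase reporter cells with liver microsomes plus NADPH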
Method in brief: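 Steps: plate p53RE-bla cells, incubate 5 h at 37 C; add compound in DMSO; add microsomes (0.5 mg/mL final) and NADPH (0.5 mg/mL final); incubate 16 h at 37 C; add LiveBLAzer, 2 h RT; read fluorescence.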

[7] = p53 small molecule agonists, cell-based qHTS assay with human liver microsomes: qHTS cell viability counter screen (AID 1963579); also: nearly all actives have a fitted effect of over 45% in size
Method in brief: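 After the 460/530 nm beta-lactamase read, CellTiter-Glo was added to the same wells and luminescence measured after 30 min at room temperature, giving viability of p53RE-bla cells treated 16 h with compounds plus microsomes and NADPH.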

[8] = p53 small molecule agonists, cell-based qHTS assay with rat liver microsomes: qHTS cell viability counter screen (AID 1963580); also: nearly all actives have a fitted effect of over 45% in size; also: potency is read from the fitted curve at half-maximal effect
Method in brief: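 p53RE-bla HCT-116 cells were exposed 16 h at 37 C to compounds with rat liver microsomes (0.5 mg/mL) and NADPH (0.5 mg/mL). Viability was measured in the same wells as ATP content by CellTiter-Glo luminescence.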

[9] = p53 small molecule agonists, cell-based qHTS assay: qHTS cell viability counter screen (AID 1963581); also: nearly all actives have a fitted effect of over 45% in size
Method in brief: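 Compounds are pinned onto HCT-116 p53RE-bla cells and left 16 h at 37 C. Following the reporter FRET read, ATP is quantified by CellTiter-Glo luminescence after 30 min at room temperature.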

[10] = p53 small molecule agonists, cell-based qHTS assay (AID 1963582; active = well fitted activation curve with a large enough effect in the signal ratio in the repeat runs, not every such curve was filed as active; the % refers to the signal ratio)
Method in brief: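 Agonist activity was scored from beta-lactamase FRET fluorescence in p53RE-bla cells treated 16 h at 37 C with compounds in DMSO, substrate incubation being 2 h at room temperature.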

[11] = target: 5-hydroxytryptamine receptor 2A (Homo sapiens) (UniProt P28223); assay: 5-hydroxytryptamine receptor 2A (HTR2A) small molecule antagonists, cell-based qHTS assay (AID 1963586); also: nearly all actives have a fitted effect of over 45% in size; also: potency is read from the fitted curve at half-maximal effect
Sequence of 5-hydroxytryptamine receptor 2A (Homo sapiens) (P28223 whole entry, looked up): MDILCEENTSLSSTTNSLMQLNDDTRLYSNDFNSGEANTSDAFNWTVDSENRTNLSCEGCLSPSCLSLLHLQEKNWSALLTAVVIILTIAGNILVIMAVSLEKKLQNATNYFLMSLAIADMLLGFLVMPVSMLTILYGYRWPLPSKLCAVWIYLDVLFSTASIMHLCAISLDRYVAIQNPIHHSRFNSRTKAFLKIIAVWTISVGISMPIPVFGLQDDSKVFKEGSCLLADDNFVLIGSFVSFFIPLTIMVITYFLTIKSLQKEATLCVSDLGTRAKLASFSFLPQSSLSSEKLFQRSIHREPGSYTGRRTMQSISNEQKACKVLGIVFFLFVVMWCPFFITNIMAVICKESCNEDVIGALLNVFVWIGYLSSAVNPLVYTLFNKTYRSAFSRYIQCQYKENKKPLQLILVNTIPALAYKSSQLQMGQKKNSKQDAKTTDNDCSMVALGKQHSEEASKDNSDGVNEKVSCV
Method in brief: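 Antagonist-mode intracellular calcium assay: DOI (4 nM) added after 5 min compound pre-incubation at room temperature to dye-loaded HTR2A-CHO cells. Fluorescence followed for 3 min, sampled every second.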

[12] = target: 5-hydroxytryptamine receptor 2A (Homo sapiens) (UniProt P28223); assay: 5-hydroxytryptamine receptor 2A (HTR2A) small molecule agonists, cell-based qHTS assay (AID 1963587); also: nearly all actives have a fitted effect of over 30% in size; also: potency is read from the fitted curve at half-maximal effect
Method in brief: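 CHO cells stably expressing human HTR2A, plated 18 h, loaded with calcium dye 1 h at 37 C. Agonist mode: compounds added and intracellular calcium fluorescence recorded kinetically for 2 min at 1 sec intervals.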

[13] = target: Muscarinic acetylcholine receptor M1 (Homo sapiens) (UniProt P11229); assay: Cholinergic receptor muscarinic 1 (CHRM1) small molecule agonists, cell-based qHTS assay (AID 1963589); also: nearly all actives have a fitted effect of over 35% in size
Sequence of Muscarinic acetylcholine receptor M1 (Homo sapiens) (P11229 whole entry, looked up): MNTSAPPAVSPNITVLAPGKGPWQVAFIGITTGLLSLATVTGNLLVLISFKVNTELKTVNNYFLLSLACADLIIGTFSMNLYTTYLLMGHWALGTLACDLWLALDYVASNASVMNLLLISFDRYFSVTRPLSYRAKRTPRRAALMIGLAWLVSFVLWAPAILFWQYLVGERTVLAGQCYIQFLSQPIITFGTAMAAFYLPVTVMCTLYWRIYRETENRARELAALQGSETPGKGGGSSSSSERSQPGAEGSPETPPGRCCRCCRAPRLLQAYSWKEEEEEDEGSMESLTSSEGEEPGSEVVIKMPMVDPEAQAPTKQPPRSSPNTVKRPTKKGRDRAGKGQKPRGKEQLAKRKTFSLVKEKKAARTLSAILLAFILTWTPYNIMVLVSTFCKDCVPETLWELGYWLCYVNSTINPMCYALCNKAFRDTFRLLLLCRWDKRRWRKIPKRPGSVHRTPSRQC
Method in brief: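 Stable CHRM1-CHO cells (human receptor) were incubated 18 h, dye-loaded for 1 h at 37 C and exposed to test compounds for agonist activity, with calcium-dependent fluorescence followed kinetically.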

[14] = cAMP Responsive Elements (CRE) small molecule agonists, cell-based qHTS assay (AID 1963590)
Method in brief: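 FRET-based beta-lactamase readout (LiveBLAzer B/G, 2 h RT) quantified CRE activation in HEK 293T CRE-bla cells after 3 h treatment with DMSO-dissolved compounds.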

[15] = cAMP Responsive Elements (CRE) small molecule antagonists, cell-based qHTS assay (AID 1963591; active = well fitted inhibition curve with a large enough effect in the signal ratio in the repeat runs, not every such curve was filed as active; the % refers to the signal ratio)
Method in brief: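 qHTS in CRE-bla HEK 293T cells: compound in DMSO, then 0.25 uM NKH477 (final), 3 h at 37 °C/5% CO2; beta-lactamase FRET read-out after 2 h substrate incubation.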

[16] = target: Beta-2 adrenergic receptor (Homo sapiens) (UniProt P07550); assay: Adrenergic beta2 receptor (ADRB2) small molecule antagonists, cell-based qHTS assay (AID 1963592); also: nearly all actives have a fitted effect of over 50% in size; also: potency is read from the fitted curve at half-maximal effect
Sequence of Beta-2 adrenergic receptor (Homo sapiens) (P07550 whole entry, looked up): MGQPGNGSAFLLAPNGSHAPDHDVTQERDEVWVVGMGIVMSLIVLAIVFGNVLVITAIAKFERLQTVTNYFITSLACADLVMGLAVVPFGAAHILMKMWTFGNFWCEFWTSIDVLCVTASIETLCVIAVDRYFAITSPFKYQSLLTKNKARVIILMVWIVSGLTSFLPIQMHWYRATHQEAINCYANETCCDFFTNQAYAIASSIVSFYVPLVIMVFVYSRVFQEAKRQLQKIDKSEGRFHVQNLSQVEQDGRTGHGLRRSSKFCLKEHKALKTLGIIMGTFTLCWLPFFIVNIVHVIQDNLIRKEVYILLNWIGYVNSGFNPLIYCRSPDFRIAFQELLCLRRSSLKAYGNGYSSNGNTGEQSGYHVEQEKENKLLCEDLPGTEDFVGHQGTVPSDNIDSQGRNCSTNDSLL
Method in brief: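 Cells (CHO, stable ADRB2 overexpression) incubated 18-20hr at 37C; compounds added from DMSO; agonist mix (1nM isoproterenol, 100uM IBMX, 25uM Ro-20-1724) added; 0.5hr RT; d2-cAMP and anti-cAMP-cryptate added; 1hr RT; 665/615 nm read.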

[17] = target: Beta-2 adrenergic receptor (Homo sapiens) (UniProt P07550); assay: Adrenergic beta2 receptor (ADRB2) small molecule agonists, cell-based qHTS assay (AID 1963593);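 also: CHO cells stably overexpressing human ADRB2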
Method in brief: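 CHO cells stably over-expressing ADRB2 were plated overnight at 37C, then dosed with compounds plus a stimulation mix containing 100uM IBMX and 25uM Ro-20-1724 for 0.5hr at room temperature. cAMP was measured by HTRF competition, 1hr.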

[18] = target: D(2) dopamine receptor (Homo sapiens) (UniProt P14416); assay: Dopamine D2 receptor (DRD2) small molecule agonists, cell-based qHTS assay (AID 1963594); also: nearly all actives have a fitted effect of over 35% in size
Sequence of D(2) dopamine receptor (Homo sapiens) (P14416 whole entry, looked up): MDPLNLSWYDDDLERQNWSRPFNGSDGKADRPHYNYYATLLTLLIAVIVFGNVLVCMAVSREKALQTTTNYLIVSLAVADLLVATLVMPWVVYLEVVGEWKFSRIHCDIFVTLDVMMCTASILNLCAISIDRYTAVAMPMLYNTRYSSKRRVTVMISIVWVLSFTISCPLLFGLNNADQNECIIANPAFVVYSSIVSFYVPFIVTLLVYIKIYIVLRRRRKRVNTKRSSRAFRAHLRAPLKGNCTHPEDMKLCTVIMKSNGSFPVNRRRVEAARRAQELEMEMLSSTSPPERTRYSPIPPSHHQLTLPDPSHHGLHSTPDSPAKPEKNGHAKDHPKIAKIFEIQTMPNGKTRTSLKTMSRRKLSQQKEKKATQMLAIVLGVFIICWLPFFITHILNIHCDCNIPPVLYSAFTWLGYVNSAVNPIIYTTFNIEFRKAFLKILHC
Method in brief: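 HEK293 cells stably expressing human DRD2, pre-treated with PDE inhibitor Ro20-1724 (0.1 mM final) and compound 10 min at room temperature, then stimulated with NKH477 (200nM […]) for 30 min. cAMP read by HTRF (665/620 nm).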

[19] = target: D(2) dopamine receptor (Homo sapiens) (UniProt P14416); assay: Dopamine D2 receptor (DRD2) small molecule antagonists, cell-based qHTS assay (AID 1963595; active = well fitted inhibition curve with a large enough effect in the signal ratio in the repeat runs, with a control signal flat; the % refers to the signal ratio)
Method in brief: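 Readout: HTRF cAMP, cAMP-d2 competing with cellular cAMP for anti-cAMP cryptate, read after 1 h. Cells: DRD2-HEK293. Conditions: 0.1 mM Ro20-1724, 12 nM quinpirole, 200 nM NKH477, 30 min RT.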

[20] = p53 small molecule agonists, cell-based qHTS assay with rat liver microsomes (AID 1963578)
Method in brief: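 Metabolic activation is supplied by rat liver microsomes with NADPH (each 0.5 mg/mL final). p53RE-bla cells incubate with compound 16 h at 37 C; reporter activity is measured by LiveBLAzer fluorescence.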

| SMILES | Potency [1] | Potency [2] | Potency [3] | Potency [4] | Potency [5] | Potency [6] | Potency [7] | Potency [8] | Potency [9] | Potency [10] | Potency [11] | Potency [12] | Potency [13] | Potency [14] | Potency [15] | Potency [16] | Potency [17] | Potency [18] | Potency [19] | Potency [20] |
| --- | --- | --- | --- | --- | --- | --- | --- | --- | --- | --- | --- | --- | --- | --- | --- | --- | --- | --- | --- | --- |
| CCC(=O)/C=C/C1C(C)=CCCC1(C)C (stereo unspecified) | inactive | inactive | inactive | inactive | inactive | inactive | inactive | inactive | inactive | inactive | inactive | inactive | inactive | inactive | inactive | inactive | inactive | inactive | inactive |  |
| C[C@]12C=CC(=O)C=C1CC[C@@H]1[C@@H]2C(=O)C[C@@]2(C)[C@H]1CC[C@]2(O)C(=O)CO | inactive | inactive | inactive | inactive | inactive | inactive | inactive | inactive | inactive | inactive |  |  |  | inactive | inactive | inactive | inactive |  | inactive |  |
| Cc1ncc[nH]1 | inactive | inactive | inactive | inactive | inactive | inactive | inactive | inactive | inactive | inactive | inactive | inactive | inactive | inactive | inactive |  | inactive | inactive | inactive |  |
| Cc1cc(Cc2cc(C)cc(C(C)(C)C)c2O)c(O)c(C(C)(C)C)c1 | 13.8 µM (active) and 13.7 µM (active) | inactive | inactive | inactive | inactive | inactive |  | inactive and 36.3 µM (active) | inactive |  | inactive |  | inactive |  |  | 34.6 µM (active) and inactive |  | inactive |  | inactive |
| CCCCC(CC)COC(=O)c1ccc(N(C)C)cc1 (stereo unspecified) | inactive | 30.8 µM (active) and 54.5 µM (active) and inactive | inactive | inactive | inactive | inactive |  | inactive | inactive | inactive | inactive | inactive | inactive | inactive | inactive | inactive |  | inactive | inactive | inactive |
| C/C=C1/CC2C=CC1C2 (stereo unspecified) | inactive | inactive | inactive | inactive | inactive | inactive |  | inactive | inactive | inactive | inactive | inactive | inactive | inactive | inactive | inactive | inactive | inactive | inactive | inactive |
| C=Cc1cccc(C)c1 | inactive | inactive | inactive | inactive | inactive | inactive | inactive | inactive | inactive | inactive | inactive | inactive |  | inactive | inactive | inactive | inactive | inactive | inactive |  |
| CCN(CCN)c1cccc(C)c1 | inactive | inactive | inactive | inactive | inactive | inactive | inactive | inactive | inactive | inactive | 530 nM (active) | 393 nM (active) and 776 nM (active) | inactive | inactive | inactive |  |  | inactive | inactive |  |
| CC1(C)S[C@@H]2[C@H](NC(=O)[C@H](N)c3ccccc3)C(=O)N2[C@H]1C(=O)O | inactive | inactive | inactive | inactive | inactive | inactive |  |  | inactive | inactive |  |  |  |  | inactive | inactive | inactive | inactive | inactive | inactive |
| COc1ccc(C(=O)c2ccccc2O)c(O)c1 | inactive | inactive | inactive | inactive | inactive | inactive | inactive | inactive | inactive | inactive | inactive | inactive | inactive | inactive | inactive | inactive |  | inactive | inactive |  |
| OC[C@H]1O[C@H](O[C@]2(CCl)O[C@H](CCl)[C@@H](O)[C@@H]2O)[C@H](O)[C@@H](O)[C@H]1Cl | inactive | inactive | inactive | inactive | inactive | inactive |  | inactive | inactive | inactive | inactive | inactive | inactive | inactive |  | inactive | inactive |  | inactive | inactive |
| Cc1ccncc1 | inactive | inactive | inactive | inactive | inactive | inactive |  | inactive | inactive | inactive | inactive | inactive | inactive | inactive | inactive | inactive |  | inactive | inactive | inactive |
| OCCc1ccccc1 | inactive | inactive | inactive | inactive | inactive | inactive | inactive | inactive | inactive | inactive | inactive | inactive | inactive | inactive | inactive | inactive | inactive | inactive | inactive |  |
| COc1cc([C@@H]2c3cc4c(cc3[C@H](O)[C@H]3COC(=O)[C@H]23)OCO4)cc(OC)c1OC | inactive | 54.4 nM (active) and 53.1 nM (active) | inactive | inactive | inactive | inactive |  | inactive |  | inactive |  |  |  |  |  | inactive |  | inactive | inactive | inactive |
| CN(C)CCOC(=O)COc1ccc(Cl)cc1 | inactive | inactive | inactive | inactive | inactive | inactive |  |  | inactive | inactive | inactive | inactive | inactive |  | inactive | inactive | inactive |  | inactive | inactive |
